Bioassay records from PubChem.
UCHL1 block = inhibitors of human UCHL1 deubiquitinase | inhibition, % at 20 µM | purified UCHL1, Ub-rhodamine cleavage fluorescence | 47,000 compounds, 0.2% hits | AID 1645859, 2021 | Ubiquitin carboxyl-terminal hydrolase isozyme L1 (Homo sapiens), P09936
USP8 block = inhibitors of human USP8 deubiquitinase; Ubiquitin carboxyl-terminal hydrolase 8 (Homo sapiens), P40818; purified USP8, Ub-rhodamine cleavage fluorescence, 30 min; inhibition, % at 20 µM; 47,000 compounds, 4.2% hits
USP7 inh = inhibitors of human USP7 deubiquitinase | purified USP7, Ub-rhodamine cleavage fluorescence | inhibition, % at 20 µM | 47,000 compounds, 0.3% hits | AID 1645854, 2021
USP30 block = inhibitors of human USP30 deubiquitinase; inhibition, % at 25 µM; 47,000 compounds, 5.3% hits; purified USP30, Ub-rhodamine cleavage fluorescence; Ubiquitin carboxyl-terminal hydrolase 30 (Homo sapiens), Q70CQ3
USP17 block = inhibitors of human USP17 deubiquitinase. inhibition, % at 50 µM. 47,000 compounds, 6.5% hits. Ubiquitin carboxyl-terminal hydrolase 17-like protein 5 (Homo sapiens), A8MUK1. purified USP17, Ub-rhodamine cleavage fluorescence, 3 h
Target sequence (A8MUK1 whole entry, looked up): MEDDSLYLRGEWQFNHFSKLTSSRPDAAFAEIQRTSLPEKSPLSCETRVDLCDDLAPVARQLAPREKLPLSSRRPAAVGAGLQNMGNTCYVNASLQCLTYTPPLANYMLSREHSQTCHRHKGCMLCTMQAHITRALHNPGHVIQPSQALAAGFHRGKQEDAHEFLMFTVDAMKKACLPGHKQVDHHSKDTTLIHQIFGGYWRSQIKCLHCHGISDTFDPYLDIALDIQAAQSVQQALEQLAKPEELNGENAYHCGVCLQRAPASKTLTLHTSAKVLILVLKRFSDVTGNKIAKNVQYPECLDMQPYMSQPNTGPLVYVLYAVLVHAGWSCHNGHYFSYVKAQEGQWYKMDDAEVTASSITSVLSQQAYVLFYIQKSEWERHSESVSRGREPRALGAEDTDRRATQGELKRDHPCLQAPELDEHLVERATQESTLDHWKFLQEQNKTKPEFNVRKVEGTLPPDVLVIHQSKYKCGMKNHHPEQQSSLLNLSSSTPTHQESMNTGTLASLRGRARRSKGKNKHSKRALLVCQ
USP10 inh = inhibitors of human USP10 deubiquitinase; inhibition, % at 20 µM; purified USP10, Ub-rhodamine fluorescence, 60 min; 47,000 compounds, 1.1% hits; Ubiquitin carboxyl-terminal hydrolase 10 (Homo sapiens), Q14694
Numbers without * were called inactive; i = inactive; x = not tested or not shown. In the library only some 13% were active in any assay of this set; here they are far more common. No stated cut-off is given here; in the data, active means inhibition above about 30%; inactive means the rest.

SMILES	UCHL1 block	USP8 block	USP7 inh	USP30 block	USP17 block	USP10 inh
COc1cccc(C2CC(=O)Nc3c2sc(C(=O)O)c3-c2ccc(C)cc2)c1 (configuration not stated)	-1	17	3	30*	14	3
O=C(Cc1noc2ccccc12)NCC(=O)Nc1ccc(Cl)cc1	3	15	3	25	77*	13
Cc1ccc(-c2c3c4n(c(-c5ccc(Cl)c(Cl)c5)cn4c2C(=O)NC2CCCCC2)CCCC3)cc1	-11	44*	-15	-91	-2	-4
O=C(c1ccc(COc2cccc3ccccc23)o1)N1CCC(Cc2ccccc2)CC1	1	-11	10	-83	68*	2
Oc1ccccc1-c1nc2ccc(Cl)cn2c1NCCc1ccccc1	0	78*	-18	5	15	7
Cc1c(C)n2c3c(=O)n(Cc4ccc(F)cc4)c(=O)n(C)c3nc2n1-c1ccccc1N	-3	-73	-1	-8	-5	6
O=c1[nH]c(C2CCCNC2)cc2nc(C(F)(F)F)ccc12 (configuration not stated)	-4	2	-16	7	1	1
CSc1nc(SCC(N)=O)c2c3c(sc2n1)COC(C)(C)C3	3	2	2	44*	61*	8
COc1ccc(OC)c2sc(N(Cc3ccncc3)C(=O)c3ccco3)nc12	6	16	0	43*	24	-1
CCOc1ccc(Nc2cc(C(=O)NCCc3ccccc3)c3ccccc3n2)cc1	-2	-1	6	12	56*	15
O=S(=O)(c1ccc(F)cc1)N1CCCn2nnc(COCC3CC3)c2C1	0	9	-10	3	0	0
COc1ccccc1NS(=O)(=O)c1ccc(C(=O)NCc2ccc(S(N)(=O)=O)cc2)cc1	4	10	4	10	14	3
O=C(CSc1nnc(NC(=O)c2ccc([N+](=O)[O-])cc2)s1)Nc1ccc(Br)cc1	4	-9	10	33*	19	25
COc1cc(C(=O)OCc2csc(-c3ccccc3)n2)ccc1OCC(=O)Nc1ccc(F)cc1	0	6	-55	-66	49*	-6
CCc1ccc(OCCn2c(CCNC(=O)C3CCCCC3)nc3ccccc32)cc1	3	69*	13	27	6	28
Cc1ccc(NC(=O)c2nnn(CC(=O)Nc3cccc(C)c3C)c2N)cc1C	3	72*	27	38*	27	36*
Cc1ccc(CCNC(=O)c2cc(OCc3ccc(C)cc3)nc3ccccc23)cc1	-1	-10	3	0	10	3
Cc1ccc2[nH]c(=O)c(CN(CC3COCCO3)C(=O)Nc3ccccc3F)cc2c1 (configuration not stated)	2	18	0	37*	13	0
Cc1noc(/C=C/Nc2ccc(OC(F)(F)F)cc2)c1[N+](=O)[O-]	-2	41*	8	-25	-6	10
Cc1nnc(-c2nnc(NCc3ccccc3)c3ccccc23)o1	3	4	-5	26	-3	4
Cc1ccc(C(=O)Cn2c(=O)n(C(C)C)c3nc(-c4ccco4)nc(C(N)=O)c32)c(C)c1	14	40*	26	-242	-10	-2
NC(=O)C1Cc2ccccc2N1C(=O)CCc1ccccc1 (configuration not stated)	-3	1	-3	-19	-11	-2
CCn1c(COc2cccc(C(F)(F)F)c2)nnc1SCc1ccc(Cl)cc1	9	11	-29	58*	36*	18
COc1nc(OC)nc(N2CCC(NC(=O)C(Cc3cccc(F)c3)NC(C)=O)CC2)n1 (configuration not stated)	-1	6	0	10	9	1
COc1ccc(-n2cnnc2SCC(=O)N(Cc2ccccc2)C(C)C)cc1	1	15	1	10	5	3
SMILES	UCHL1 block	USP8 block	USP7 inh	USP30 block	USP17 block	USP10 inh
CC(=O)Nc1ccc(NC(=O)c2sccc2Oc2ccc([N+](=O)[O-])cc2)cc1	2	-37	0	12	1	-1
COc1cc(CCC(=O)N(C)C(c2ccccc2)c2ccccc2)cc(OC)c1OC	2	1	-3	0	5	3
CN1C(=O)C(C)(C)COc2ccc(NS(=O)(=O)c3cc(F)ccc3F)cc21	0	44*	-2	-41	1	4
O=C(O)c1cccnc1N1CCCC1c1ccccc1 (configuration not stated)	0	47*	0	-16	4	-2
O=C(COC(=O)c1ccc(F)cc1)Nc1ccc2[nH]c(=O)[nH]c2c1	5	-4	12	14	29	12
COc1ccc(-n2cc(C(=O)c3cccc(Oc4ncc(C(F)(F)F)cc4Cl)c3)nn2)cc1	-4	-1	1	-3	9	0
Cc1ccc(C(=O)c2cn(CC(=O)Nc3ccc(Cl)cc3)c3ccc(F)cc3c2=O)cc1	-4	60*	2	-219	-26	15
O=C(CC(c1cccc(F)c1)n1cccc1)NCc1ccccc1 (configuration not stated)	-1	-53	-9	0	8	-1
CCOc1ccccc1CN1CCC[C@@H](Cn2nnc(-c3ccncc3)n2)C1	2	25	1	32*	12	0
O=C(CCCc1c[nH]c2ccccc12)N1CCN(S(=O)(=O)c2ccc(F)cc2)CC1	7	5	8	41*	11	4
Cc1cc(C)n(CC(=O)NCc2ccc(F)cc2F)c1-c1nc(C2CC2)no1	1	16	-22	33*	31*	2
Cc1cc(C(=O)NCc2cccnc2)c2cccc(C)c2n1	0	0	x	-9	-10	1
COc1ccc(-c2nc(Cn3nnc(-c4nc(-c5ccccc5C)no4)c3C)c(C)o2)cc1	-5	-43	-14	-187	-50	-12
COc1ccc(Cn2cc(-c3ccc(Cl)cc3)cc(C#N)c2=O)cc1	2	7	9	42*	14	8
CCOc1ccc2c(c1)c(=O)c(C(=O)c1ccc(F)cc1)cn2CC(=O)Nc1ccc(F)cc1	30*	72*	47*	x	41*	20
COc1ccc(NC(=O)CSc2nc(C)nc3c2oc2ccccc23)c(OC)c1	-2	0	0	-7	1	2
COc1cc(CNc2nn[nH]n2)ccc1OCc1ccccc1	-6	-58	0	-13	-14	1
CSc1nc2ncc3c(=O)n(CCc4ccccc4)ccc3n2n1	3	16	0	44*	62*	2
